Compound activity (PubChem)
aGlu spleen mod: inhibits or activates alpha-glucosidase in human spleen homogenate; P10253; human spleen homogenate, 4-MU-alpha-glucoside fluorescence; Potency, µM (doses to about 79.9 µM), actives largely listed as inhibitors; 240,000 tested, 0.006% active; AID 2112
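AC50 values come from Hill-equation fits of concentration-response data, normalized to no-enzyme and full-activity controls. Enzyme source: 1 ug human spleen homogenate; 1 mM fluorogenic 4-MU glucoside, pH 5.0 citrate buffer, 37 C, 40 min.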
GAA glycogen: GAA glycogen-cleavage inhibition or activation; P10253; recombinant GAA, glycogen substrate, Amplex Red glucose oxidase fluorescence; Potency, µM (highest dose often 76.4 µM), usual class: inhibitors; 300,000 tested, 0.38% active;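 further: the screen sought inhibitors and activators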
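Recombinant enzyme (4 nM final) with compounds titrated up to 77 uM and bovine liver glycogen (30 ug) in citrate pH 5.0, 0.01% Tween-20, 37 C 40 min. Released glucose detected by Amplex Red/glucose oxidase (Ex 573/Em 610); AC50 from Hill fits.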
GAA inhib: inhibitors of human lysosomal alpha-glucosidase | Potency, µM (titrated, usually from 76.9 µM), usual class: inhibitors | 200,000 tested, 0.005% active | purified human GAA, 4-MU-alpha-glucoside fluorescence | AID 1466 | P10253
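Compounds are titrated up to 77 uM against 4 nM human enzyme. Substrate 4-methylumbelliferyl-alpha-D-pyranoside (400 uM) reacts 20 min at room temperature in pH 5.0 buffer; liberated 4-methylumbelliferone is read at 440 nm.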
aGal spleen mod: inhibitors or activators of human alpha-galactosidase in spleen homogenate | P06280 | human spleen homogenate, 4MU-alpha-Gal fluorescence, 40 min | Potency, µM (series often up to 80 µM), usual class: inhibitors | 240,000 tested, 0.008% active | AID 2107
Target sequence (P06280 32-429 limits assumed): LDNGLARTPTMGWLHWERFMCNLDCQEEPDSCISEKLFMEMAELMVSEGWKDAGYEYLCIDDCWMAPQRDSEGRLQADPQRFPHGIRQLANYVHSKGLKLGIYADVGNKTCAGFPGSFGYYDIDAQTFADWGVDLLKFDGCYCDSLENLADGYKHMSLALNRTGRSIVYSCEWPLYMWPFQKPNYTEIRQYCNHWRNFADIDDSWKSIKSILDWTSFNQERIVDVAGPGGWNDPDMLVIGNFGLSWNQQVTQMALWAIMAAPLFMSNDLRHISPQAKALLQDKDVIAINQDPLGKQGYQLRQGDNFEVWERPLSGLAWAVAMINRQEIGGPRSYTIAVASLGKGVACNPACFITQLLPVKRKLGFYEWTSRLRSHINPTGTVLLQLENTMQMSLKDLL
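Spleen homogenate 1 ug + cpd (titration) + 4-MU-alpha-D-galactopyranoside 1 mM; 37C 40 min; 50 mM citrate/phosphate pH 5.0, 0.01% Tween-20; stop pH 10; fluorescence 365/440; AC50 via Hill.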
N370S GC mod: inhibitors or activators of N370S glucocerebrosidase for Gaucher disease | P04062 | N370S GC spleen homogenate, 4MU-glucoside fluorescence | Potency, µM (top dose mostly 59.4 µM), hits mostly inhibitors | 330,000 tested, 0.092% active
GLA inh pH 4.5: alpha-galactosidase A (human) inhibition, pH 4.5; P06280; 230,000 tested, under 10 active; activity change, negative = inhibition, % at 105 µM; purified enzyme, 4-MU-alpha-Gal fluorescence, pH 4.5
Each line names hits and unclear results; the compound was inactive in the other large screens. Compounds with a hit are over-represented: about 0.43% of the library has one in this group of screens. The call rests on the fitted dose curve; in most records, active means well fitted curve in the direction sought with a large enough effect; inconclusive means small, poorly fitted or top-dose-only effect, or another doubt; inactive means no such curve, though single readings can be large; an effect the other way counts as inactive or inconclusive.

FC(F)(F)c1cccc(NC(=S)NNC(=S)Nc2cccc(C(F)(F)F)c2)c1	GAA glycogen 8.91µM
CCOC(=O)CCN1C(=O)[C@H]2[C@H]3[C@H](O)[C@H](O)C/C(=N/OC/C=C(\C)CCC=C(C)C)[C@H]3CC[C@@H]2C1=O	none (no result: GAA glycogen, GAA inhib, GLA inh pH 4.5)
O=[N+]([O-])c1ccc(N/N=C/c2cccc(O)c2O)cc1	GAA glycogen inconclusive (no result: aGlu spleen mod, GAA inhib, aGal spleen mod, GLA inh pH 4.5)
COc1ccc(-c2ccc(C(C)=O)cc2)cc1C1C2C=CCCC2(C)C(=O)N1Cc1ccccc1 (centres undefined)	none (no result: GAA glycogen, GAA inhib, GLA inh pH 4.5)
Cc1nc2ccccc2nc1N/N=C/c1ccc(O)cc1	GAA glycogen 25µM (no result: GAA inhib)
O=[N+]([O-])c1cc(Cl)ccc1N1CCN(c2ccccc2O)CC1	GAA glycogen 8.8µM
CCOc1ccc(NC(=O)N2CCC(CN3CCc4ccccc4C3)CC2)cc1	GAA glycogen 50.1µM (no result: aGlu spleen mod, GAA inhib, aGal spleen mod, N370S GC mod, GLA inh pH 4.5)
CCOc1ccc(OCC)c(NC(=O)C(NS(=O)(=O)c2cccs2)c2ccccc2)c1 (centres undefined)	none (no result: aGlu spleen mod, GAA inhib, aGal spleen mod, N370S GC mod, GLA inh pH 4.5)
CCC1CN(S(=O)(=O)c2ccc3c(c2)NC(=O)CC(=O)N3)c2cc(Cl)ccc2O1 (centres undefined)	N370S GC mod 1.58µM (no result: aGlu spleen mod, GAA inhib, aGal spleen mod, GLA inh pH 4.5)
Brc1ccc(-c2nc3ncccn3c2Nc2ccc3c(c2)OCCO3)o1	GAA glycogen 22µM
Cc1ccc(-c2nc3ncccn3c2Nc2ccc3c(c2)OCCO3)cc1	GAA glycogen inconclusive
Cn1c(CNc2ccccc2O)nc2ccccc21	GAA glycogen 14µM
Cc1ccccc1/C=N/Nc1nc2ccccc2[nH]1	GAA glycogen inconclusive
C(=N\Nc1nc2ccccc2[nH]1)/c1ccccc1	GAA glycogen inconclusive
Cc1cccc(C=Nc2ccc3c4c(cccc24)CC3)c1O	GAA glycogen 14µM
CCOc1ccc(N(CC)S(=O)(=O)c2c(C)[nH]c(=O)[nH]c2=O)cc1	none (no result: aGlu spleen mod, GAA inhib, aGal spleen mod, GLA inh pH 4.5)
COc1ccc(C(=O)c2ccccc2)c2c(O)ccc(C(=O)c3ccccc3)c12	none
Oc1ccc(/C=N\Nc2cc(N3CCOCC3)nc(N3CCOCC3)n2)c(O)c1	GAA glycogen 10µM
COc1cc(/C=N/Nc2ccc(Cl)c(C(=O)O)c2)ccc1OC(=O)c1ccccc1F	GAA glycogen 5.6µM (no result: aGlu spleen mod, GAA inhib, aGal spleen mod, GLA inh pH 4.5)
COC(=O)C/C=C\[C@@H](C)[C@@H](/C=N\O[C@@H](C)CN1CCCc2nc(C)c(C)cc21)OC	none (no result: GAA glycogen, GAA inhib, GLA inh pH 4.5)
COc1ccc(O[C@H]2C=C[C@@H](c3ccccc3)O[C@H]2CO/N=C2/c3cc(OC)ccc3O[C@@H](c3cccc(OC)c3)[C@H]2O)cc1	none (no result: GAA glycogen, GAA inhib, GLA inh pH 4.5)
Cc1cc(N/N=C/c2ccc(O)cc2O)nc(N2CCOCC2)n1	GAA glycogen 15.7µM
COC(=O)N1C(/C=C/c2ccc3c(c2)OCO3)=Cc2ccccc2C1CC(C)=O (centres undefined)	none (no result: GAA glycogen, GAA inhib)
CC(=O)N(c1ccc(Cl)cc1)c1cn(C(C)=O)c2ccccc12	N370S GC mod 18µM
Nc1ccccc1Nc1cccc(C(F)(F)F)c1	GAA glycogen 11µM (no result: aGlu spleen mod)
CCN1C(=O)[C@H]2[C@H]3[C@H](O)[C@H](O)C/C(=N/OC[C@@H]4O[C@H](c5ccccc5)C=C[C@@H]4Oc4ccc(OC)cc4)[C@@H]3CC[C@@H]2C1=O	none (no result: GAA glycogen, GAA inhib, GLA inh pH 4.5)
Cc1ccc(Nc2cc(C)nc(-c3ccccc3)n2)cc1	N370S GC mod 3.2µM (no result: aGlu spleen mod, GAA inhib, aGal spleen mod, GLA inh pH 4.5)
O=C(NNc1c2ccccc2nc2ccccc12)c1ccc(O)cc1O	GAA glycogen 28µM
Cc1ccc(S(=O)(=O)NNC(=O)c2snnc2C)cc1	GAA glycogen 25µM
CC(C)C(C(=O)O)N1C(=O)/C(=C/c2ccc(Br)cc2)SC1=S (centres undefined)	none (no result: GAA glycogen, GAA inhib, GLA inh pH 4.5)
Cc1cc(C)nc(NNC2=CC(=[N+]3CCCC3)CCC2)n1	GAA glycogen 2.2µM
Clc1ccc(-c2nc3ncccn3c2Nc2ccc3c(c2)OCCO3)cc1	GAA glycogen inconclusive
CC(C)c1ccc(/C=N/Nc2cc(N3CCOCC3)nc(N3CCOCC3)n2)cc1	none
N.N.N.N.N.N.N.N.N.N.N.N.N.N.O.O.[Cl-].[Cl-].[Cl-].[Cl-].[Cl-].[Cl-].[Ru].[Ru].[Ru]	none (no result: GAA glycogen, GAA inhib)
COc1cccc(C2NC(C(=O)O)CCC2C)c1 (centres undefined)	none (no result: GAA glycogen, GAA inhib, GLA inh pH 4.5)
Cc1sc2ncnc(Nc3ccc(O)cc3)c2c1C	GAA glycogen inconclusive, N370S GC mod 11.2µM
